Experimental data as given in PubChem BioAssay (NCATS).
“And” between values parts separate entries of the source, which are not always exact repeats. Identical values can stand only once. Inconclusive results are not listed. A number with no mark means an inactive call. The source made the active and inactive calls. Calls follow the shape of the dose curve; as a rule, active = well fitted activation curve with a large enough effect; inconclusive = small, poorly fitted or top-dose-only effect; inactive = no such curve, though single readings can be large or run the other way.

What follows are compounds tested against Cellular tumor antigen p53 (Homo sapiens) (UniProt P04637) (assay: Primary qHTS for small molecule compounds that upregulate eGFP-tagged delta133p53alpha (in N-terminal) cells. (AID 2060322; also: nearly all actives have a fitted effect of over 75% in size;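 as to activation: cells pre-induced with doxycycline then dosed without doxycycline; series mostly up to about 56 µM; 0% = DMSO vehicle and 100% = reference activator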)). Settings: NCI-H358 eGFP-delta133p53alpha fluorescence, 24 h; activation: active compounds read high.
Sequence of Cellular tumor antigen p53 (Homo sapiens) (P04637 whole entry, looked up): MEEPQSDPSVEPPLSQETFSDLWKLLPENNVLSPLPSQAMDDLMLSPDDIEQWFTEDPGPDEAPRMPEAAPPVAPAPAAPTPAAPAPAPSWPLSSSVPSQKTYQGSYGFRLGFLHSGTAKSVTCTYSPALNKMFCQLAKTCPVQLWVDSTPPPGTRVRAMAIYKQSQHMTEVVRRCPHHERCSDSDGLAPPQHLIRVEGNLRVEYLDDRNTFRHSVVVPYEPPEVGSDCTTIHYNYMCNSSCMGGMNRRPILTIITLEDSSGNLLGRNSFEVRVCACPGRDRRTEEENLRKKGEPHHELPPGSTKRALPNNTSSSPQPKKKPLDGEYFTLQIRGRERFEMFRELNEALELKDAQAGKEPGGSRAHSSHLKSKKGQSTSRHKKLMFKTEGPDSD
Outline: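 NCI-H358 cells pre-induced 24 h with 10 ng/ml doxycycline for eGFP-delta133p53alpha, plated dox-free and exposed 24 h at 37C to titrated compounds. Fixed, Hoechst-stained; gated GFP peak intensity by laser scanning cytometry, normalized to DMSO (0%) and 57.5 uM 5-azacytidine (100%).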
Potency is read from the fitted curve at half-maximal effect.

| SMILES | activation | Potency |
| --- | --- | --- |
| CC(C)(O)CC[C@@H](O)[C@](C)(O)[C@H]1CC[C@@]2(O)C3=CC(=O)[C@@H]4C[C@@H](O)[C@@H](O)C[C@]4(C)[C@@H]3CC[C@]12C | -14.8% | – |
| O=C(OCCN1CCOCC1)c1cccnc1Nc1cccc(C(F)(F)F)c1 | -7.34% | – |
| Cc1c(C)c2c(c(C)c1OC(=O)CCC(=O)OCCO)CC[C@@](C)(CCC[C@H](C)CCC[C@H](C)CCCC(C)C)O2 | -20.9% | – |
| CN1[C@H]2CC(OC(=O)[C@@H](CO)c3ccccc3)C[C@H]1[C@H]1O[C@H]12 (stereo not given in full) | 6.53% | – |
| Oc1cccc(O)c1 | -16.4% | – |
| CC(O)COc1ccccc1 (stereo not given) | -13% | – |
| Cc1cccc(C)c1NC(=O)c1cc(S(N)(=O)=O)c(Cl)cc1O | -9.21% | – |
| O=C(CN1CCNCC1)NC1CCCCC1 | 7.53% | – |
| CCCCC/C(C=O)=C\c1ccccc1 | 19.8% | – |
| CC(C)=CCCC(C)=CCCC(C)=CCSc1ccccc1C(=O)O | 4.74% | – |
| COc1cc(C)nc(-n2nc(C)cc2OC)n1 | -12.6% | – |
| COc1cccc(N(C)C(=S)Oc2ccc3c(c2)CCCC3)n1 | 25.4% and -4.03% | – |
| Nc1ncnc2c1ncn2[C@@H]1O[C@@H](CO)[C@H](O)[C@H]1O | -9.84% | – |
| CC(=O)OCC(=O)[C@@]12N=C(C)O[C@H]1C[C@H]1[C@@H]3CCC4=CC(=O)C=C[C@]4(C)[C@@H]3[C@@H](O)C[C@@]12C | -1.97% | – |
| CCCCC(CC)CNC(=O)CC(C)OC(=O)CCC(=O)O (stereo not given) | 11.7% | – |
| CCC(C(=O)OCCN1CCOC(c2ccccc2)C1C)c1ccccc1 (stereo not given) | -7.53% | – |
| Cc1cnn(C)c1C(=O)Nc1cc(Nc2ccc3c(C=Cc4ccccn4)n[nH]c3c2)ccc1F | 18.7% | – |
| CO[C@H]1/C=C\O[C@@]2(C)Oc3c(C)c(O)c4c(O)c(c(C=NN5CCN(C6CCCC6)CC5)c(O)c4c3C2=O)NC(=O)C(C)=CC=C[C@H](C)[C@H](O)[C@@H](C)[C@@H](O)[C@@H](C)[C@H](OC(C)=O)[C@H]1C | – | 24.3 µM (active) |
| Cc1nc(NC(=O)N2CCC[C@@H]2C(N)=O)sc1-c1csc(C(C)(C)C)n1 | -6.14% | – |
| O=C(C=Cc1ccc(/C=C/C(=O)Nc2ccc(C3=NCCN3)cc2)cc1)Nc1ccc(C2=NCCN2)cc1 | -8.95% | – |

| SMILES | activation | Potency |
| --- | --- | --- |
| CCCCOCCOC(=O)c1cccnc1 | -10.7% | – |
| CC=CCC=CCCC(=O)[C@H]1O[C@@H]1C(N)=O | -3.35% | – |
| C=C1C[C@@]2(O)O[C@@]3(C[C@H]2C(C)C)[C@H](C)CC[C@H]13 | 18.1% | – |
| Nc1ccc(-c2ccc3ccccc3n2)cc1 | 29.5% | – |
| NC(CO)(CO)CO | -22% | – |
| COc1ccccc1N1CCN(CC(O)COc2cc(OC)c(OC)c(OC)c2)CC1 (stereo not given) | -6.21% | – |
| O=C(O)c1ccccc1Nc1cc(Cl)ccc1C(=O)O | -31% | – |
| CCCCCCCCCCCCCCCCN | -20.1% | – |
| COc1cc2nc(N3CCN(C(=O)C4CCCO4)CC3)nc(N)c2cc1OC (stereo not given) | 1.69% and 38.8% | – |
| CCN(CC)CCNc1ccc(CO)c2sc3ccccc3c(=O)c12 | 28.5% | – |
| CSc1nc2cc(Oc3cccc(Cl)c3Cl)c(Cl)cc2[nH]1 | -40.2% | – |
| Cc1ccc2c(Br)cc(Br)c(O)c2n1 | -18.4% | – |
| CCCCCC[C@@H](CCC)C(=O)O | -13.4% | – |
| C[N+]1(C)CCCC(OC(=O)C(O)(c2ccccc2)c2ccccc2)C1 (stereo not given) | -37.9% | – |
| CC1(C)S[C@@H]2[C@H](N=CN3CCCCCC3)C(=O)N2[C@H]1C(=O)O | -11.9% | – |
| COC(=O)c1ccccc1C(=O)c1ccc(OCCN2CCCCC2)cc1 | -14.1% | – |
| CCCN1CCCC[C@H]1C(=O)Nc1c(C)cccc1C | 9.6% | – |
| CCc1cc(C(C)=NOCc2ccc(C3CCCCC3)c(C(F)(F)F)c2)ccc1CN1CC(C(=O)O)C1 | 10.9% | – |
| CC(=O)N(CC(=O)N(C)C)c1ccccc1 | -7.53% | – |
| C[C@@H]1CCN(C(=O)[C@H](CCCN=C(N)N)NS(=O)(=O)c2cccc3c2NC[C@H](C)C3)[C@@H](C(=O)O)C1 | 2.82% | – |
